An excerpt weighted towards active compounds, which were near 12% of everything screened.
Ins promoter up: MIN6 insulin promoter up-regulation. z-score at 5 µM. MIN6 insulin promoter-GFP reporter, high-content imaging; active compounds read high. hit rate 0.3% among 190,000. AID 1625;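 active = z-score above 3 at 5 µM with at least 500 cells counted in the well; inconclusive = wells under 500 cells, flagged as cytotoxic or low count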
WT yeast gro inh: growth inhibition of WT yeast, mitochondrial fusion screen. hit rate 2.1% among 190,000. inhibition, % at 10 µM. mitochondrial fusion phenotypic screen, WT strain; in the data active = inhibition above about 58%; tested in S. cerevisiae
INS promoter inh: TRM-6 insulin promoter activity inhibition; inhibition, % at 2 µM; hit rate 0.9% among 130,000; TRM-6 cells (human fetal islet line), insulin promoter-eGFP reporter, imaging; reporter expression induced with tamoxifen;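 active = inhibition above the mean plus 3 SD, with well images judged a real hit on visual review, cut at about 60% in these data, passing the limit was not always enough; inconclusive = inhibition over the cutoff but images rejected on review; inactive = inhibition not above the cutoff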
L major viab: inhibitors of Leishmania major promastigote growth. Leishmania major promastigotes, resazurin fluorescence viability. inhibition, % at 10 µM. hit rate 9% among 200,000. AID 1063; in the data active = inhibition above about 50%;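 note: promastigotes grown with compound for 44 hours at 28 °C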
Cl transport mod: modulators of human KCC2 chloride dependent transport | Q9H2X9 | KCC2 cells, thallium flux FluoZin-2 fluorescence | B-score of Tl+ flux slope (higher = more flux/activation; lower = inhibition) at 10 µM | hit rate 2.2% among 190,000;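 active = thallium flux slope and its plate-corrected score both differing from the plate sample mean at a set confidence after two filtering rounds, in either direction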;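 note: slope of fluorescence scaled to starting intensity during 10 to 20 s after thallium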
ROMK mod: modulators of human ROMK potassium channel; Tet-inducible ROMK, thallium flux fluorescence; actives lie on both sides; B-score at 10 µM; hit rate 2% among 130,000; AID 1918;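 active = signal ratio slope over the read window, or its plate-corrected B-score, at least 3 SD from the plate mean, either direction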;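 note: B-score of the F/F0 ratio slope over 7 to 12 s after thallium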
Target sequence (P48048 whole entry, looked up): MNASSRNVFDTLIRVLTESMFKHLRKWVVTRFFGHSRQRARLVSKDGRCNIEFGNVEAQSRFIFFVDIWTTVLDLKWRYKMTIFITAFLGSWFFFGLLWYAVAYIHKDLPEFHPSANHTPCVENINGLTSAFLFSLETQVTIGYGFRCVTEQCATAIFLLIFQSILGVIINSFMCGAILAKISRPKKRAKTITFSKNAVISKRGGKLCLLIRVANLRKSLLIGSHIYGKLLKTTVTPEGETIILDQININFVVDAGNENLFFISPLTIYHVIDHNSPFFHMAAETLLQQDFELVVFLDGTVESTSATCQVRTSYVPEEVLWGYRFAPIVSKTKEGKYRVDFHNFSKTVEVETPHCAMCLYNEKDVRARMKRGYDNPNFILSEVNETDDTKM
L major 1uM: L. major promastigote growth inhibition, 1 uM repeat. shares compounds with L major viab. resazurin fluorescence, 48 h. inhibition, % at 1 µM. hit rate 13% among 1,100;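 active = inhibition above about 50% in both repeat tests, limit read from the data; inconclusive = one repeat under the set limit, the other over it; inactive = both repeats under the set limit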
Large screens that a line does not name were inactive (follow-up assays come after a bar, where shown).

Cc1ccsc1C(C(=O)NC1CCCCC1)N(C(=O)c1csnn1)C1CC1 (stereo not given)	none (no result: INS promoter inh)
CC(SC#N)C(=O)C12CC3CC(CC(C3)C1)C2 (stereo not given)	L major viab 62.7 | L major 1uM inactive
CC(C)(C)C1CCC2(CC1)Nc1cccc3cccc(c13)N2	L major viab 100.1 | L major 1uM 63.7
CC12CCC(O)CC1=CCC1C2CCC2(C)C1CCC21CCC(=O)O1 (stereo not given)	WT yeast gro inh 75, L major viab 68 | L major 1uM inactive
COc1ccc(C2C(=O)N(C3CCCCC3)CC(=O)N2Cc2ccc3c(c2)OCO3)cc1 (stereo not given)	L major viab 91 (no result: INS promoter inh, ROMK mod) | L major 1uM inactive
COCCn1c(-c2ccc(-c3ccccc3Cl)o2)nc2c1c(=O)[nH]c(=O)n2CC(C)C	none (no result: INS promoter inh, Cl transport mod, ROMK mod)
CCOP(=O)(OCC)C(NC(=O)C(F)(F)F)c1ccccc1 (stereo not given)	none (no result: INS promoter inh, ROMK mod)
CC(=O)O[C@]1(C(C)=O)CC[C@H]2[C@@H]3C[C@H](C)C4=CC(=O)CC[C@]4(C)[C@H]3CC[C@@]21C	L major viab 76 (no result: Ins promoter up) | L major 1uM inactive
CN1CCN2c3ccccc3Cc3ccccc3C2C1 (stereo not given)	L major viab 53.7 (no result: Ins promoter up, ROMK mod) | L major 1uM inactive
COc1ccc(CNc2nc3ccccc3n2CCN2CCCCC2)cc1	none
CC12CCC(C(=O)Nc3ccccc3)(C(Br)C1=O)C2(C)C (stereo not given)	none (no result: INS promoter inh)
COc1ccccc1C1CCN(C(=O)c2cccs2)CC1	none (no result: WT yeast gro inh, INS promoter inh, L major viab)
O=C(NC1CCCC1)C(c1ccc(F)cc1)N(Cc1ccc(Cl)cc1)C(=O)CCl (stereo not given)	L major viab 99 | L major 1uM 51
Cn1cc(Cl)c(C(=O)NC2CCCC2)n1	none (no result: INS promoter inh, ROMK mod)
Cc1cccc(OCC(=O)Nc2ccc(N3CCN(C(=O)c4ccccc4)CC3)cc2)c1	none
O=c1[nH]c(=O)c2cc([N+](=O)[O-])cc([N+](=O)[O-])c2[nH]1	L major viab 90.9 | L major 1uM inactive
Cc1ccc(N=Nc2c(=O)[nH]n3c(=O)cc(C)[nH]c23)cc1	none
COc1ccc(-n2c(SCC(=O)N3CCOCC3)nnc2C(C)N2CCCCC2)cc1 (stereo not given)	none (no result: WT yeast gro inh, INS promoter inh, L major viab, ROMK mod)
Cc1ccc(Oc2ccc(S(=O)(=O)N3CCOCC3)cc2C(N)=O)c(-n2nc3ccccc3n2)c1	L major viab 54 (no result: Cl transport mod, ROMK mod) | L major 1uM inactive
Cc1c(NC(=O)C(C)OC(=O)c2sc3ccccc3c2Cl)c(=O)n(-c2ccccc2)n1C (stereo not given)	none
CCCCOC(=O)c1nc(Cl)c(Cl)c(N)c1Cl	none (no result: INS promoter inh, ROMK mod)
CN1CCN(CC(O)COCCOc2ccc(Br)cc2)CC1 (stereo not given)	none
c1cncc(-c2nnc(-c3cccnc3)nn2)c1	L major viab 97 (no result: ROMK mod) | L major 1uM inactive
O=C(Cn1nc2ccccc2n1)N/N=C/c1cc([N+](=O)[O-])ccc1O	none
OCCN1CCN(C(=S)c2ccc(Br)cc2)CC1	L major viab 68 (no result: Ins promoter up, WT yeast gro inh, ROMK mod) | L major 1uM inactive
O=C(CNc1ccccc1)c1ccc([N+](=O)[O-])cc1	none (no result: INS promoter inh, ROMK mod)
c1ccc(-c2nc(-c3cccs3)[nH]c2-c2ccccc2)cc1	L major viab 53 (no result: ROMK mod) | L major 1uM inactive
Cn1ccnc1SCc1cn2cc(Br)ccc2n1	L major viab 82.5 (no result: INS promoter inh, Cl transport mod) | L major 1uM inactive
Cc1ccc(NC(=S)c2nc3ccccc3[nH]2)cc1	INS promoter inh 81, L major viab 70, Cl transport mod 33 (no result: ROMK mod) | L major 1uM inactive
CCNC(=O)NC(=O)COC(=O)CCCc1nc2ccccc2s1	none (no result: INS promoter inh)
CCOC1(OCC)C(c2ccc(N)cc2)C(C#N)(C#N)C1(OCC)OCC (stereo not given)	L major viab 63 (no result: INS promoter inh) | L major 1uM inactive
C/C(N)=C(/C#N)C(=O)COC(=O)CCC1CCCC1	none (no result: Cl transport mod)
Cc1cc(C)cc(N=Cc2ccc([N+](=O)[O-])s2)c1	L major viab 100 | L major 1uM inactive
COc1cc(/C=C/C(=O)O)cc(S(=O)(=O)N2CCc3ccccc32)c1OC	none (no result: Ins promoter up, INS promoter inh)
CCCOC(=O)CSC1=C(C#N)C(c2ccccc2Cl)CC(=O)N1 (stereo not given)	L major viab 100 (no result: INS promoter inh, ROMK mod) | L major 1uM 93
COC(=O)c1ccc(-c2ccc(CNCC(O)c3ccccc3)o2)cc1 (stereo not given)	L major viab 99 (no result: INS promoter inh, ROMK mod) | L major 1uM 55
CC1=NCC(C)c2c1[nH]c1ccccc21 (stereo not given)	L major viab 84 (no result: INS promoter inh) | L major 1uM inactive
CCc1ccc(O)c(N=Cc2cccc(C)c2O)c1	none (no result: ROMK mod)
Cc1ccc(SCC(=O)Nc2ccc(N3CCN(C)CC3)c(F)c2)cc1	L major viab 100.1 (no result: ROMK mod) | L major 1uM inactive
O=C(O)/C=C/C(=O)NC1CCS(=O)(=O)C1 (stereo not given)	L major viab 61 (no result: ROMK mod) | L major 1uM inactive
Cc1ccnc(N2CCCC(C(=O)NCc3cccs3)C2)n1 (stereo not given)	none (no result: Ins promoter up)
CCCC1COC(Cn2cncn2)(c2ccc(C)cc2)O1 (stereo not given)	L major viab 55 (no result: Cl transport mod) | L major 1uM inactive
CCc1ccc(C2c3[nH]c4ccccc4c3CCN2C(=O)CN2CCN(CC)CC2)cc1 (stereo not given)	L major viab 75 (no result: INS promoter inh, Cl transport mod) | L major 1uM inactive
N#Cc1ccsc1NC(=O)COC(=O)c1ccc2ccccc2c1	none
COc1ccccc1/C=N/NC(=O)c1ccc(N(C)S(=O)(=O)c2ccccc2)cc1	none (no result: Ins promoter up, INS promoter inh)
CCOC(=O)c1ccc(NS(=O)(=O)c2c(C)n(C)c(=O)n(C)c2=O)cc1	none (no result: INS promoter inh, ROMK mod)
O=c1ccsn1Cc1ccccc1	L major viab 101 | L major 1uM inactive
O=C(Nc1cccc(Cl)c1)N1N=CCC1c1ccccc1 (stereo not given)	none (no result: WT yeast gro inh, INS promoter inh, L major viab)
Cc1cc(=O)oc(C)c1C(=O)NCCc1ccc(F)cc1	none (no result: ROMK mod)
Cc1ccc2nc(-c3ccc(NC(=O)CN(c4ccccc4C)S(C)(=O)=O)cc3)sc2c1	none (no result: INS promoter inh, Cl transport mod)
CCCc1nc2c(=O)n(C)c(=O)nc-2n(C)n1	WT yeast gro inh 64, L major viab 101 (no result: INS promoter inh, Cl transport mod, ROMK mod) | L major 1uM 94
CC(C)C(c1nnnn1Cc1ccccc1)N(Cc1ccco1)Cc1cccs1 (stereo not given)	none (no result: INS promoter inh, ROMK mod)
NC(=O)c1sc2nc(-c3ccccc3)c3c(c2c1N)CCCC3	none (no result: Ins promoter up)
c1ccc2c(CSCCc3ccncc3)cccc2c1	L major viab 99 (no result: ROMK mod) | L major 1uM inactive
Cc1ccc(C(=O)NCC(=O)OCC(=O)Nc2cc(C)c(C)cc2[N+](=O)[O-])cc1	none
CCCOc1ccc(N2CC(C(=O)Nc3ccccc3OC)CC2=O)cc1 (stereo not given)	none (no result: Ins promoter up, INS promoter inh, ROMK mod)
CC(C)(C)CC(=O)Nc1cccc(-c2cn3cccnc3n2)c1	none (no result: INS promoter inh, ROMK mod)
Cc1ccc(N/N=C2\CC(=O)c3ccccc32)cc1Cl	none (no result: INS promoter inh)
CN(C)CCNc1c2c(c(C#N)c3nc4ccccc4n13)CCCC2	L major viab 53.7 (no result: INS promoter inh) | L major 1uM inactive
COCCNC(=S)NC12CC3CC(CC(C3)C1)C2	L major viab 52.9 | L major 1uM inactive
C=CCc1ccc(OCCCOc2ccc(C)c(C)c2)c(OC)c1	none
